Data on nine molecules can be found in PubChem BioAssay (NCI).

Compounds without any hit were thinned out: in the full panel of roughly 79,000, 15% have a hit. Values without a mark were called inactive. Calls of active or inactive are those of the source. Cut-off read from the data, not from the text of the source: active = growth inhibition above about 70%; inactive = the rest.

The nature of test [1]: NCI Yeast Anticancer Drug Screen. Data for the rad50 strain (AID 155).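 Note: 0% = growth of vehicle-only cultures of the same strain.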 The following applies: S. cerevisiae rad50 strain growth inhibition, active compounds read high. A digest of the protocol:
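Growth of the mutant yeast was measured after compound exposure and referenced to vehicle-treated cultures.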

Test [2] is described as follows: NCI Yeast Anticancer Drug Screen. Data for the mec2-1 strain (AID 157). Conditions: S. cerevisiae mec2-1 strain, active compounds read high. The method in brief: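 Vehicle-treated cultures served as reference for growth inhibition of compound-exposed mec2-1 yeast.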
Test [3] is described as follows: NCI Yeast Anticancer Drug Screen. Data for the sgs1 mgt1 strain (AID 161).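 Note: 0% = growth of cultures given vehicle only.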 Conditions: S. cerevisiae sgs1 mgt1 strain, active compounds read high. The method in brief:
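Genetically altered yeast, compound exposure, growth inhibition relative to vehicle.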

Test [4] is described as follows: NCI Yeast Anticancer Drug Screen. Data for the cln2 rad14 strain (AID 165).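 Note: 0% = growth equal to vehicle treated cultures.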 The following applies: S. cerevisiae cln2 rad14 strain, active compounds read high. The method in brief:
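Each compound was tested on cln2 rad14 yeast. Inhibition of growth was calculated against vehicle-exposed controls.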

Test [5] is described as follows: NCI Yeast Anticancer Drug Screen. Data for the bub3 strain (AID 167). Conditions: S. cerevisiae bub3 mutant strain, active compounds read high. The method in brief:
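Whole-cell yeast assay. The mutant strain was incubated with compounds, and growth inhibition was determined by comparison with vehicle-treated cells.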

Test [6] can be described thus: NCI Yeast Anticancer Drug Screen. Data for the mlh1 rad18 strain (AID 175). The following applies: S. cerevisiae mlh1 rad18 strain growth inhibition, active compounds read high. The method in brief: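 Vehicle-treated cultures served as the reference for growth inhibition in a yeast strain carrying DNA damage repair alterations exposed to each compound.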
Where [7] appears, read: at 5.0 µM (retest, dose inferred, filed as 0.5).
Setting [8] is: at 50.0 µM (retest, dose inferred, filed as 5.0).

Take `NC(=O)C1CCN(N=Nc2c(-c3ccccc3)n[nH]c2-c2ccccc2)CC1`: the growth inhibition in test [1] (setting [7]) is 79% (active); in test [1] (setting [8]), 99% (active); in test [1] (at 50.0 µM), 99.4% (active); in test [2] (setting [7]), 99% (active); in test [2] (setting [8]), 100% (active); in test [2] (at 50.0 µM) it was 99.5% (active). Also, the growth inhibition is 99% (active) in test [3] (setting [7]); 100% (active) in test [3] (setting [8]); 99.5% (active) in test [3] (at 50.0 µM); 99% (active) in test [4] (setting [7]); 99% (active) in test [4] (setting [8]); 99.3% (active) in test [4] (at 50.0 µM). In addition, the growth inhibition is 99% (active) in test [5] (setting [7]); 99% (active) in test [5] (setting [8]); 99.5% (active) in test [5] (at 50.0 µM); 99% (active) in test [6] (setting [7]); 99% (active) in test [6] (setting [8]); 99.2% (active) in test [6] (at 50.0 µM).

For `COc1ccc(C2c3cc4c(cc3OC(N3CCOCC3)C2C)OCO4)c(OC)c1` (configuration not stated), the growth inhibition in test [1] (setting [7]) was -3%; in test [1] (setting [8]) it was 88% (active); in test [1] (at 50.0 µM), 95.9% (active); in test [2] (setting [7]), -10%; in test [2] (setting [8]), 95% (active); in test [2] (at 50.0 µM), 94.9% (active). For the same molecule, the growth inhibition in test [3] (setting [7]) is 2%; in test [3] (setting [8]), 79% (active); in test [3] (at 50.0 µM), 80.8% (active); in test [4] (setting [7]), 18%; in test [4] (setting [8]) it was 99% (active); in test [4] (at 50.0 µM) it was 73.2% (active). Also, the growth inhibition in test [5] (setting [7]) was 7%; in test [5] (setting [8]), 98% (active); in test [5] (at 50.0 µM) it was 98% (active); in test [6] (setting [7]) it was -26%; in test [6] (setting [8]) it was 96% (active); in test [6] (at 50.0 µM), 97.4% (active).

Consider `S=C(NCc1ccccc1)N/N=C/c1ccccn1`, for which the growth inhibition in test [1] (setting [7]) was -22%; in test [1] (setting [8]) it was 65%; in test [1] (at 50.0 µM), 20.6%; in test [2] (setting [7]), 9%; in test [2] (setting [8]), 57%; in test [2] (at 50.0 µM), 17.4%. Moreover, the growth inhibition is -9% in test [3] (setting [7]); 60% in test [3] (setting [8]); 49.8% in test [3] (at 50.0 µM); 23% in test [4] (setting [7]); 83% (active) in test [4] (setting [8]); 62% in test [4] (at 50.0 µM). The growth inhibition in test [5] (setting [7]) was -22%; in test [5] (setting [8]), 72% (active); in test [5] (at 50.0 µM) it was 63.9%; in test [6] (setting [7]) it was 0%; in test [6] (setting [8]) it was 51%; in test [6] (at 50.0 µM), 42.7%.

`Oc1ccc[nH]c1=S`: the growth inhibition in test [1] (setting [7]) was 19%; in test [1] (setting [8]), 18%; in test [1] (at 50.0 µM), 18.4%; in test [2] (setting [7]), 6%; in test [2] (setting [8]), 12%; in test [2] (at 50.0 µM) it was 12.2%. The growth inhibition is 3% in test [3] (setting [7]); -34% in test [3] (setting [8]); 85.2% (active) in test [3] (at 50.0 µM); 8% in test [4] (setting [7]); -4% in test [4] (setting [8]); -8.7% in test [4] (at 50.0 µM). Moreover, the growth inhibition in test [5] (setting [7]) was 13%; in test [5] (setting [8]), -2%; in test [5] (at 50.0 µM), 74.5% (active); in test [6] (setting [7]), 23%; in test [6] (setting [8]), 12%; in test [6] (at 50.0 µM), 90.9% (active).

Turning to `COC(=O)C1(Cc2ccc3c(c2)CCC3)Cc2ccccc2C1O` (configuration not stated), the growth inhibition in test [1] (setting [7]) was -3%; in test [1] (setting [8]), 99% (active); in test [1] (at 50.0 µM) it was 76.5% (active); in test [2] (setting [7]) it was -40%; in test [2] (setting [8]), 99% (active); in test [2] (at 50.0 µM) it was 84.1% (active). Further, the growth inhibition in test [3] (setting [7]) is -44%; in test [3] (setting [8]), 99% (active); in test [3] (at 50.0 µM), 86.2% (active); in test [4] (setting [7]) it was 1%; in test [4] (setting [8]), 99% (active); in test [4] (at 50.0 µM), 89.8% (active). Also, the growth inhibition was -14% in test [5] (setting [7]); 99% (active) in test [5] (setting [8]); 89.6% (active) in test [5] (at 50.0 µM); -21% in test [6] (setting [7]); 99% (active) in test [6] (setting [8]); 91% (active) in test [6] (at 50.0 µM).

Consider `CCCNCCCC(C)Nc1cc(OC)cc2c(C)ccnc12` (configuration not stated), for which the growth inhibition in test [1] (setting [7]) is 17%; in test [1] (setting [8]) it was 73% (active); in test [1] (at 50.0 µM), 66.4%; in test [2] (setting [7]), 8%; in test [2] (setting [8]), 48%; in test [2] (at 50.0 µM) it was 55.2%. For the same molecule, the growth inhibition in test [3] (setting [7]) was 20%; in test [3] (setting [8]), 78% (active); in test [3] (at 50.0 µM) it was 41.9%; in test [4] (setting [7]), 2%; in test [4] (setting [8]), 46%; in test [4] (at 50.0 µM) it was 27.1%. The growth inhibition was -6% in test [5] (setting [7]); 80% (active) in test [5] (setting [8]); 53.7% in test [5] (at 50.0 µM); 11% in test [6] (setting [7]); 86% (active) in test [6] (setting [8]); 59.2% in test [6] (at 50.0 µM).

Take `COc1ccc(C(c2ccc(N(C)C)cc2)c2ccc(N(C)C)cc2)cc1`: the growth inhibition in test [1] (setting [7]) was 97% (active); in test [1] (setting [8]) it was 85% (active); in test [1] (at 50.0 µM), 93.5% (active); in test [2] (setting [7]), 98% (active); in test [2] (setting [8]), 88% (active); in test [2] (at 50.0 µM), 93% (active). For the same molecule, the growth inhibition is 99% (active) in test [3] (setting [7]); 89% (active) in test [3] (setting [8]); 94% (active) in test [3] (at 50.0 µM); 98% (active) in test [4] (setting [7]); 85% (active) in test [4] (setting [8]); 41.6% in test [4] (at 50.0 µM). Moreover, the growth inhibition in test [5] (setting [7]) is 99% (active); in test [5] (setting [8]), 90% (active); in test [5] (at 50.0 µM) it was 94.5% (active); in test [6] (setting [7]) it was 99% (active); in test [6] (setting [8]), 87% (active); in test [6] (at 50.0 µM) it was 73.2% (active).

With `Cc1ccsc1C(=S)Nc1ccc(Cl)c(/C=N/OC(C)C)c1`, the growth inhibition was 4% in test [1] (setting [7]); 15% in test [1] (setting [8]); 32% in test [1] (at 50.0 µM); 9% in test [2] (setting [7]); 14% in test [2] (setting [8]); 19.9% in test [2] (at 50.0 µM). Further, the growth inhibition in test [3] (setting [7]) is 7%; in test [3] (setting [8]) it was 31%; in test [3] (at 50.0 µM) it was 21.6%; in test [4] (setting [7]) it was 2%; in test [4] (setting [8]) it was 17%; in test [4] (at 50.0 µM) it was 44.8%. Besides, the growth inhibition in test [5] (setting [7]) is 13%; in test [5] (setting [8]), 43%; in test [5] (at 50.0 µM), 23.1%; in test [6] (setting [7]), 12%; in test [6] (setting [8]), 14%; in test [6] (at 50.0 µM), 55.2%.

For the molecule `NC(N)=Nc1ccc(N=C(N)N)cc1`, the growth inhibition is 3% in test [1] (setting [7]); 2% in test [1] (setting [8]); 92% (active) in test [1] (at 50.0 µM); 1% in test [2] (setting [7]); -2% in test [2] (setting [8]); 99.7% (active) in test [2] (at 50.0 µM). Also, the growth inhibition in test [3] (setting [7]) was -1%; in test [3] (setting [8]), -3%; in test [3] (at 50.0 µM) it was 17.1%; in test [4] (setting [7]) it was 1%; in test [4] (setting [8]), 1%; in test [4] (at 50.0 µM) it was 60.8%. The growth inhibition in test [5] (setting [7]) is 3%; in test [5] (setting [8]) it was 3%; in test [5] (at 50.0 µM) it was 99.2% (active); in test [6] (setting [7]), 2%; in test [6] (setting [8]), 2%; in test [6] (at 50.0 µM), 45.5%.
